Compounds without any hit were thinned out: in the full panel of roughly 79,000, 15% have a hit. Activity calls are given as the source filed them. Cut-off read from the data, not from the text of the source: active = growth inhibition above about 70%; inactive = the rest.
Experiments:
[1] = NCI Yeast Anticancer Drug Screen. Data for the rad52 strain (AID 147);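 note: 0% = growth of vehicle-treated control cultures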; settings: S. cerevisiae rad52 mutant growth inhibition, active compounds read high
In short: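 Read-out: growth inhibition versus vehicle-treated controls. Cells were a DNA repair-deficient yeast strain treated with compounds.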

[2] = NCI Yeast Anticancer Drug Screen. Data for the wt1 strain (AID 149);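 note: 0% = growth of vehicle-treated wt1 cultures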; settings: S. cerevisiae wt1 strain (SPY 50644) growth inhibition, active compounds read high
In short: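 Yeast wt1 strain exposed to compounds; growth inhibition measured relative to vehicle-treated controls.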

[3] = NCI Yeast Anticancer Drug Screen. Data for the rad50EPP+ strain (AID 151);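 note: 0% = growth of vehicle-treated control cultures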; settings: S. cerevisiae rad50 mutant strain, active compounds read high
In short: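 Growth inhibition read against vehicle controls in rad50EPP+ yeast, a strain altered in DNA damage repair, after compound exposure.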

[4] = NCI Yeast Anticancer Drug Screen. Data for the mgt1 strain (AID 153); settings: S. cerevisiae mgt1 mutant growth inhibition, active compounds read high
In short: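 mgt1 yeast grown with test compound; read-out is growth inhibition versus vehicle-treated cultures.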

[5] = NCI Yeast Anticancer Drug Screen. Data for the rad50 strain (AID 155);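 note: 0% = growth of vehicle-only cultures of the same strain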; settings: S. cerevisiae rad50 strain growth inhibition, active compounds read high
In short: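 Yeast carrying a defined DNA repair defect were exposed to test compounds, and growth was compared with vehicle-treated controls to give percent inhibition.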

[6] = NCI Yeast Anticancer Drug Screen. Data for the mec2-1 strain (AID 157); settings: S. cerevisiae mec2-1 strain, active compounds read high
In short: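 Yeast mec2-1 mutant treated with compound. Readout: growth inhibition vs vehicle controls.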

[7] = NCI Yeast Anticancer Drug Screen. Data for the rad14 strain (AID 159);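 note: 0% = growth of vehicle-treated control cultures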; settings: S. cerevisiae rad14 strain growth inhibition, active compounds read high
In short: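 Yeast cells carrying a defined DNA-repair defect were exposed to compounds, and growth inhibition was calculated relative to vehicle-treated control cultures.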

[8] = NCI Yeast Anticancer Drug Screen. Data for the sgs1 mgt1 strain (AID 161);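 note: 0% = growth of cultures given vehicle only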; settings: S. cerevisiae sgs1 mgt1 strain, active compounds read high
In short: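 Mutant yeast exposed to compound; growth scored against vehicle-only wells.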

[9] = NCI Yeast Anticancer Drug Screen. Data for the CLN2oe strain (AID 163);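 note: 0% = growth of vehicle-only control cultures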; settings: S. cerevisiae CLN2oe strain, active compounds read high
In short: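 Read-out: yeast growth inhibition, expressed relative to vehicle-only controls. The strain bears an engineered cell-cycle alteration.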

[10] = NCI Yeast Anticancer Drug Screen. Data for the cln2 rad14 strain (AID 165);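 note: 0% = growth equal to vehicle treated cultures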; settings: S. cerevisiae cln2 rad14 strain, active compounds read high
In short: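 cln2 rad14 yeast strain; compound exposure; growth inhibition read vs vehicle controls.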

[11] = NCI Yeast Anticancer Drug Screen. Data for the bub3 strain (AID 167); settings: S. cerevisiae bub3 mutant strain, active compounds read high
In short: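 Compounds were applied to a genetically altered yeast strain carrying a cell-cycle control defect. Growth inhibition was scored against vehicle-treated controls.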

[12] = NCI Yeast Anticancer Drug Screen. Data for the wt2 strain (AID 169);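 note: 0% = growth of vehicle-treated yeast cultures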; settings: S. cerevisiae wt2 strain growth inhibition, active compounds read high
In short: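 Read-out: growth inhibition versus vehicle-treated control cultures after compound exposure of the yeast strain.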

[13] = NCI Yeast Anticancer Drug Screen. Data for the mlh1 strain (AID 171);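 note: 0% = growth of vehicle-treated control cultures of the same strain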; settings: S. cerevisiae mlh1 strain growth inhibition, active compounds read high
In short: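 Read-out: growth inhibition versus vehicle controls. Strain: engineered yeast with a defined DNA repair or cell cycle defect, compound-treated.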

[14] = NCI Yeast Anticancer Drug Screen. Data for the sgs1 strain (AID 173);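 note: 0% = growth of vehicle-only control cultures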; settings: S. cerevisiae sgs1 mutant, active compounds read high
In short: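 Read-out: yeast growth inhibition relative to vehicle controls, following compound exposure of a strain with a defined DNA repair/cell cycle alteration.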

[15] = NCI Yeast Anticancer Drug Screen. Data for the mlh1 rad18 strain (AID 175); settings: S. cerevisiae mlh1 rad18 strain growth inhibition, active compounds read high
In short: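 Yeast w/ defined DNA-repair lesions; compound exposure; growth vs vehicle controls → % inhibition.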

[16] = NCI Yeast Anticancer Drug Screen. Data for the rad18 strain (AID 177); settings: S. cerevisiae rad18 mutant growth inhibition, active compounds read high
In short: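 Readout: growth inhibition vs vehicle controls. Cells: genetically altered yeast strain, DNA repair defect.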

[17] = at 5.0 µM (retest, dose inferred, filed as 0.5)
[18] = at 50.0 µM (retest, dose inferred, filed as 5.0)

Measured: growth inhibition

O=C1OC(C2=CC(=O)c3ccccc3C2=O)C(Cl)=C1Cl (stereo not drawn)
inactive: [1]; at 1.2 µM 3% | [1]; at 3.7 µM 15% | [1]; at 11.0 µM 46% | [2]; at 1.2 µM 1% | [2]; at 3.7 µM 9% | [2]; at 11.0 µM 9% | [2]; at 33.0 µM 14% | [2]; at 100.0 µM 28% | [3]; at 1.2 µM 3% | [3]; at 3.7 µM 13% | [3]; at 11.0 µM 47% | [4]; at 1.2 µM -1% | [4]; at 3.7 µM 0% | [4]; at 11.0 µM 1% | [4]; at 33.0 µM 12% | [4]; at 100.0 µM 24% | [5]; at 1.2 µM 0% | [5]; at 3.7 µM 1% | [5]; [17] 5% | [5]; at 11.0 µM 11% | [5]; at 33.0 µM 30% | [5]; [18] 44% | [5]; at 100.0 µM 47% | [6]; at 1.2 µM -1% | [6]; at 3.7 µM 6% | [6]; [17] 1% | [6]; at 11.0 µM 14% | [6]; at 33.0 µM 34% | [6]; [18] 47% | [6]; at 100.0 µM 56% | [7]; at 1.2 µM 0% | [7]; at 3.7 µM 4% | [7]; at 11.0 µM 12% | [7]; at 33.0 µM 37% | [7]; at 100.0 µM 69% | [8]; [17] 17% | [9]; at 1.2 µM -2% | [9]; at 3.7 µM -13% | [9]; at 11.0 µM -4% | [9]; at 33.0 µM 12% | [9]; at 100.0 µM 30% | [10]; [17] 0% | [10]; [18] 51% | [11]; at 1.2 µM 3% | [11]; at 3.7 µM -1% | [11]; [17] -1% | [11]; at 11.0 µM -2% | [11]; at 33.0 µM 2% | [11]; [18] 6% | [11]; at 50.0 µM 57.4% | [11]; at 100.0 µM 12% | [12]; at 1.2 µM 1% | [12]; at 3.7 µM 1% | [12]; at 11.0 µM 4% | [12]; at 33.0 µM 13% | [12]; at 100.0 µM 36% | [13]; at 1.2 µM -2% | [13]; at 3.7 µM 3% | [13]; at 11.0 µM 6% | [13]; at 33.0 µM 22% | [13]; at 100.0 µM 13% | [14]; at 1.2 µM 4% | [14]; at 3.7 µM 13% | [14]; at 11.0 µM 48% | [15]; [17] 11% | [16]; at 1.2 µM 31%
active: [1]; at 33.0 µM 89% | [1]; at 100.0 µM 91% | [3]; at 33.0 µM 81% | [3]; at 100.0 µM 82% | [5]; at 50.0 µM 86.3% | [6]; at 50.0 µM 80.9% | [8]; [18] 78% | [8]; at 50.0 µM 95.5% | [10]; at 50.0 µM 95.3% | [14]; at 33.0 µM 79% | [14]; at 100.0 µM 87% | [15]; [18] 77% | [15]; at 50.0 µM 94.8% | [16]; at 3.7 µM 79% | [16]; at 11.0 µM 92% | [16]; at 33.0 µM 95% | [16]; at 100.0 µM 94%
